# Experimental data as given in PubChem BioAssay.
# Active and inactive are the calls of the source. Unless noted, the rule behind the calls is not given here.
# Tests used:
# [1] = A549 cell viability effects, profiling panel, calcein-AM fluorescence, 48 h, basal (AID 1162); conditions: higher = more signal; note: test concentration not given here
# [2] = adipocyte viability effects, profiling panel, cell-based, 3T3-L1 adipocytes, calcein-AM fluorescence, 48 h, basal (AID 1163); conditions: 3T3-L1 adipocytes viability, higher = more signal; note: test concentration not given here
# [3] = HepG2 cell viability effects, profiling panel, calcein-AM fluorescence, 48 h, basal (AID 1164); conditions: higher = more signal; note: test concentration not given here
# [4] = MM1S cell viability effects, profiling panel, calcein-AM fluorescence, 48 h, basal (AID 1165); conditions: higher = more signal;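 note: viability of MM1S multiple myeloma cells under basal unstimulated conditions; test concentration not given here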
# [5] = basal RPMI8226 viability, no added stimulus, profiling panel, cell-based, calcein-AM fluorescence, 48 h, PK04 Diversity Set (AID 1166); conditions: RPMI8226 myeloma viability, higher = more signal;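 note: cells grown under basal conditions without added stimulus; test concentration not given here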
# [6] = basal HepG2 mitochondrial membrane potential changes, profiling panel, cell-based, JC-1 fluorescence, 24 h, 100 nL compound (AID 1167); conditions: higher = more signal; note: test concentration not given here
# [7] = basal 3T3-L1 adipocyte mitochondrial potential changes, profiling panel, cell-based, JC-1 fluorescence, 3T3-L1 adipocytes, 24 h, 100 nL compound (AID 1168); conditions: JC-1 mitochondrial fluorescence, higher = more signal, called active from +8 up or from −8 down; note: test concentration not given here
# [8] = basal RPMI8226 mitochondrial membrane potential changes, profiling panel, cell-based, JC-1 fluorescence, 24 h, 100 nL compound (AID 1169); conditions: RPMI8226 myeloma, JC-1 mitochondrial potential fluorescence, higher = more signal; note: test concentration not given here
# [9] = basal MM1S mitochondrial membrane potential changes, profiling panel, cell-based, JC-1 fluorescence, 24 h, 100 nL compound (AID 1170); conditions: higher = more signal; note: test concentration not given here
# [10] = A549 lung cancer cell viability effects, profiling panel, resazurin fluorescence, 24 h, PK04 Diversity Set (AID 1171); conditions: higher = more signal, called active from +8 up or from −8 down; note: test concentration not given here
# [11] = HepG2 liver cancer cell viability effects, profiling panel, resazurin fluorescence, 24 h, PK04 Diversity Set (AID 1172); conditions: higher = more signal; note: test concentration not given here
# [12] = basal S. cerevisiae growth modulation, no modifier, primary screen, OD600, strain BY4716, 24 h, basal condition (AID 1173); conditions: OD600, 24 h, higher = more signal, called active from +8 up or from −8 down
# [13] = MM1S myeloma cell viability, profiling panel, resazurin fluorescence, basal, 24 h, PK04 Diversity Set (AID 1174); conditions: higher = more signal, called active from +8 up or from −8 down;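 note: MM1S multiple myeloma cell line; test concentration not given here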
# [14] = molecular target: Dihydroorotate dehydrogenase (quinone), mitochondrial (Plasmodium falciparum (isolate 3D7)) (UniProt Q08210); experiment: PfDHODH enzyme inhibitors, primary screen, biochemical, C-terminal His tag, absorbance 600 nm (AID 1175); conditions: DCIP absorbance 600 nm, higher = more signal, called active from +8 up or from −8 down;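 note: recombinant parasite enzyme with a five histidine tag at its C terminus; test concentration not given here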
# [15] = P. aeruginosa biofilm formation inhibitors, primary screen, strain PAO1, LB-PBS medium, absorbance 600 nm (AID 1176); note: test concentration not given here; conditions: P. aeruginosa PAO1 growth/biofilm, A600, 12 h; higher = more signal
# [16] = S. cerevisiae RM11-1a growth modifiers, primary screen, strain RM11-1a, OD600, basal, 24 h (AID 1177); conditions: OD600, 24 h, higher = more signal, called active from +8 up or from −8 down;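 note: cultures grown under basal conditions with no added stressor; test concentration not given here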
# [17] = E. coli acrAB mutant growth effects, primary screen, E. coli filamentation inducers, strain DRC39, OD650, 24 h (AID 1178); conditions: higher = more signal, called active from +8 up or from −8 down;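 note: growth measured as culture turbidity by optical density at 650 nm; test concentration not given here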
# [18] = E. coli acrAB mutant growth effects, primary screen, E. coli filamentation inducers, strain DRC39, OD650, 48 h (AID 1179);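 note: screen aims at cell division blockers that make cells filament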; conditions: E. coli DRC39 delta-acrAB growth, higher = more signal, called active from +8 up or from −8 down
# [19] = RPMI8226 myeloma cell viability, profiling panel, resazurin fluorescence, basal, 24 h, PK04 Diversity Set (AID 1180); conditions: higher = more signal;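 note: RPMI8826 multiple myeloma cell line at 5000 cells per well; test concentration not given here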
# [20] = molecular target: E3 ubiquitin-protein ligase XIAP (Homo sapiens) (UniProt P98170); experiment: XIAP binders, primary screen, biophysical, small-molecule microarray, fluorescence 635 nm (AID 1181); conditions: small-molecule microarray binding, higher = more signal;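 note: score merges 667 nm emission and signal to noise over triplicate slides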
# Chain of E3 ubiquitin-protein ligase XIAP (Homo sapiens) (P98170 whole entry, looked up): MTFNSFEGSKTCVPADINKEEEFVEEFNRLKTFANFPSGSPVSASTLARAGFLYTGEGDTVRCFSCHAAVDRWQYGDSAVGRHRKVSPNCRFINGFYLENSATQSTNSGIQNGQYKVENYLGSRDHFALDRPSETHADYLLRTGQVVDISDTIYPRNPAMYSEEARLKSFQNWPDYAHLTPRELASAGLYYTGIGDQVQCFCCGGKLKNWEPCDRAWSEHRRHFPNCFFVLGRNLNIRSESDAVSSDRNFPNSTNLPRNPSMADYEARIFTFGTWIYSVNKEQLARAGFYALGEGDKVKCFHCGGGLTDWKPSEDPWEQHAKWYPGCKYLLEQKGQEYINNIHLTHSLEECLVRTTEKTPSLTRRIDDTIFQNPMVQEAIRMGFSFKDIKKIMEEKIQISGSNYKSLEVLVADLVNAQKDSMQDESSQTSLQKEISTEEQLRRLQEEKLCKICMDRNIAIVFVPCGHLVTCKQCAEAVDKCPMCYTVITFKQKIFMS
# Chain of Dihydroorotate dehydrogenase (quinone), mitochondrial (Plasmodium falciparum (isolate 3D7)) (Q08210 whole entry, looked up): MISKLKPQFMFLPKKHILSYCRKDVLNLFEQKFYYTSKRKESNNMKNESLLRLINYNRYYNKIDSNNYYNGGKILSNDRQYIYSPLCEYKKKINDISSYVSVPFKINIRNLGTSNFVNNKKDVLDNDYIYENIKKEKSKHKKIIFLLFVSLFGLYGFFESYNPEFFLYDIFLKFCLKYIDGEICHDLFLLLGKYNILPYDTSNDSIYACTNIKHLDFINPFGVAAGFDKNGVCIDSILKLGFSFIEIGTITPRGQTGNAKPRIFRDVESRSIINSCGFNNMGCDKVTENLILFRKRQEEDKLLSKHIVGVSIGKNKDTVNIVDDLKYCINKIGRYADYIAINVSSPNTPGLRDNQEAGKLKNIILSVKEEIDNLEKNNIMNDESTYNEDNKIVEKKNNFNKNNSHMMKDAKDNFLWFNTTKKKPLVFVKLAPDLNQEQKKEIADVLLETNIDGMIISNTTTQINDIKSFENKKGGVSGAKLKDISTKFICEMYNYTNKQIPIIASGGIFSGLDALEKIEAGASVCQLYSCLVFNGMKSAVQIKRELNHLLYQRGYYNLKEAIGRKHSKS
smiles,measurement,setting,value
COC(=O)C(CC#Cc1ccc2c(c1)[C@]1(C(=O)N2)[C@H](c2ccc(OCCO)cc2)N2[C@H](c3ccccc3)[C@H](c3ccccc3)OC(=O)[C@H]2[C@@H]1C(=O)N1CCCCCCC1)C(=O)OC,z-score,[1],0.996
same,z-score,[2],0.915
same,z-score,[3],0.846
same,z-score,[4],0.491
same,z-score,[5],-1.88
same,z-score,[6],-0.386
same,z-score,[7],-1.82 (inactive)
same,z-score,[8],-1.08
same,z-score,[9],-1.36
same,z-score,[10],-0.387 (inactive)
same,z-score,[11],-0.198
same,z-score,[12],1.12 (inactive)
same,z-score,[13],-0.223 (inactive)
same,composite z-score,[14],0.365 (inactive)
same,z-score,[15],2.9 (inactive)
same,z-score,[16],1.3 (inactive)
same,z-score,[17],-0.8 (inactive)
same,z-score,[18],0.136 (inactive)
same,z-score,[19],-1.02
same,composite z-score,[20],0.997
COC(=O)[C@@]1(Cc2ccc(OC)cc2)[C@H]2c3cc(C(=O)N(C)C)[nH]c3C[C@H]2CN1C(=O)c1ccccc1,z-score,[1],-0.974
same,z-score,[2],-0.539
same,z-score,[3],0.683
same,z-score,[4],0.945
same,z-score,[5],0.184
same,z-score,[6],1.46
same,z-score,[7],-0.372 (inactive)
same,z-score,[8],-0.582
same,z-score,[9],-0.488
same,z-score,[10],0.145 (inactive)
same,z-score,[11],-0.576
same,z-score,[12],0.304 (inactive)
same,z-score,[13],-0.798 (inactive)
same,composite z-score,[14],-0.309 (inactive)
same,z-score,[15],-0.471 (inactive)
same,z-score,[16],0.68 (inactive)
same,z-score,[17],-0.151 (inactive)
same,z-score,[18],0.192 (inactive)
same,z-score,[19],-0.247
same,composite z-score,[20],-0.147
CN(C)CCCCNC(=O)[C@H]1C[C@H]2C(=O)N3CCC[C@H]3C(=O)N2[C@H]1c1cccc(OCCO)c1,z-score,[1],-0.893
same,z-score,[2],-0.0471
same,z-score,[3],-0.458
same,z-score,[4],0.123
same,z-score,[5],0.291
same,z-score,[6],-1.05
same,z-score,[7],0.119 (inactive)
same,z-score,[8],0.712
same,z-score,[9],0.0655
same,z-score,[10],0.677 (inactive)
same,z-score,[11],-0.0329
same,z-score,[12],0.949 (inactive)
same,z-score,[13],0.299 (inactive)
same,composite z-score,[14],0.483 (inactive)
same,z-score,[15],0.202 (inactive)
same,z-score,[16],1.76 (inactive)
same,z-score,[17],-0.0332 (inactive)
same,z-score,[18],-0.536 (inactive)
same,z-score,[19],-0.116
same,composite z-score,[20],0.906
CN(C)CCCC[C@@H]1NC(=O)[C@@H]2C[C@H](C(=O)NCCCCCN)[C@H](c3cccc(OCCO)c3)N2C1=O,z-score,[1],2.2
same,z-score,[2],0.494
same,z-score,[3],1.44
same,z-score,[4],-0.0351
same,z-score,[5],0.891
same,z-score,[6],1.63
same,z-score,[7],-1.03 (inactive)
same,z-score,[8],-0.891
same,z-score,[9],0.697
same,z-score,[10],1.08 (inactive)
same,z-score,[11],0.881
same,z-score,[12],-0.985 (inactive)
same,z-score,[13],1.49 (inactive)
same,composite z-score,[14],-0.417 (inactive)
same,z-score,[15],0.531 (inactive)
same,z-score,[16],-2.59 (inactive)
same,z-score,[17],2.01 (inactive)
same,z-score,[18],2.02 (inactive)
same,z-score,[19],0.819
same,composite z-score,[20],-0.184
[N-]=[N+]=NCc1ccccc1[C@@H]1OC(c2ccc(OCCCO)cc2)=N[C@]1(Cc1ccccc1N=[N+]=[N-])C(=O)NCC(O)CO (stereo not given in full),z-score,[1],-0.619
same,z-score,[2],0.0728
same,z-score,[3],-0.326
same,z-score,[4],-1.78
same,z-score,[5],-1.57
same,z-score,[6],-0.686
same,z-score,[7],0.265 (inactive)
same,z-score,[8],-1.2
same,z-score,[9],-0.6
same,z-score,[10],-1.09 (inactive)
same,z-score,[11],-0.897
same,z-score,[12],-0.815 (inactive)
same,z-score,[13],-0.954 (inactive)
same,composite z-score,[14],-0.728 (inactive)
same,z-score,[15],0.507 (inactive)
same,z-score,[16],0.628 (inactive)
same,z-score,[17],-0.0582 (inactive)
same,z-score,[18],0.625 (inactive)
same,z-score,[19],-1.47
same,composite z-score,[20],0.243
[N-]=[N+]=Nc1ccccc1[C@H]1OC(c2ccc(OCCCO)cc2)=N[C@@]1(Cc1ccccc1)C(=O)NCC(O)CO (stereo not given in full),z-score,[1],-0.761
same,z-score,[2],0.405
same,z-score,[3],-0.629
same,z-score,[4],-1.5
same,z-score,[5],-2.2
same,z-score,[6],0.854
same,z-score,[7],0.291 (inactive)
same,z-score,[8],-0.925
same,z-score,[9],-1
same,z-score,[10],-0.949 (inactive)
same,z-score,[11],1.21
same,z-score,[12],-1.65 (inactive)
same,z-score,[13],-1.21 (inactive)
same,composite z-score,[14],-0.0513 (inactive)
same,z-score,[15],-1.08 (inactive)
same,z-score,[16],0.972 (inactive)
same,z-score,[17],0.413 (inactive)
same,z-score,[18],0.318 (inactive)
same,z-score,[19],-1.28
same,composite z-score,[20],0.0487
COc1ccc(C(=O)Nc2cccc(CN3C(=O)[C@@]4(O[C@@H](CC(=O)N5CCC[C@H]5CO)[C@H]([Si](C)(C)c5ccc(OC)cc5)[C@H]4C)c4ccccc43)c2)cc1,z-score,[1],-0.273
same,z-score,[2],0.695
same,z-score,[3],-0.765
same,z-score,[4],-2.74
same,z-score,[5],-4.26
same,z-score,[6],1.98
same,z-score,[7],0.487 (inactive)
same,z-score,[8],-1.13
same,z-score,[9],-1.06
same,z-score,[10],-0.35 (inactive)
same,z-score,[11],-0.429
same,z-score,[12],-0.0739 (inactive)
same,z-score,[13],-1.17 (inactive)
same,composite z-score,[14],-5.69 (inactive)
same,z-score,[15],1.03 (inactive)
same,z-score,[16],0.844 (inactive)
same,z-score,[17],0.603 (inactive)
same,z-score,[18],0.274 (inactive)
same,z-score,[19],-1.25
same,composite z-score,[20],0.147
Cc1ccccc1C(O)C1C=CC2C(=O)N(c3ccccc3)C(=O)C2N1Nc1ccccc1 (stereo not given),z-score,[1],-0.0545
same,z-score,[2],-1.17
same,z-score,[3],1.8
same,z-score,[4],0.928
same,z-score,[5],-0.645
same,z-score,[6],-0.978
same,z-score,[7],-0.703 (inactive)
same,z-score,[8],-0.318
same,z-score,[9],-0.638
same,z-score,[10],0.0292 (inactive)
same,z-score,[11],-0.341
same,z-score,[12],-2.84 (inactive)
same,z-score,[13],-0.516 (inactive)
same,composite z-score,[14],0.106 (inactive)
same,z-score,[15],0.956 (inactive)
same,z-score,[16],0.0725 (inactive)
same,z-score,[17],-0.36 (inactive)
same,z-score,[18],0.372 (inactive)
same,z-score,[19],-0.0175
same,composite z-score,[20],0.265
